# In the supplement of paper PMC4166925:
# ± gives the standard deviation of the averaged measurements. The full ranking holds about 33,000 sequences; the median of “E-score (dimensionless, -0.5 to 0.5)” is about -0.049, and the highest 2% start at about 0.37. The entries come from a sample that favours the highest values as a whole.
# Tested on: T1, PmTbr T-box DNA-binding domain (GST fusion)
# T1 sequence: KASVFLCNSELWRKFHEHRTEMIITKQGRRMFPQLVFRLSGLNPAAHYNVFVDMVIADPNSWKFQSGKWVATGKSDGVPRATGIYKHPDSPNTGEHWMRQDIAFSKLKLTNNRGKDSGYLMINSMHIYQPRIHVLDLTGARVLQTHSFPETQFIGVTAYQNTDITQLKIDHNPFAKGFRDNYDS
# Assay: PBM E-score of 8-mer (E-score (dimensionless, -0.5 to 0.5)); Tbr is Tbrain of the sea star Patiria miniata (Pm) or the sea urchin Strongylocentrotus purpuratus (Sp); higher = stronger binding preference
# Conditions: the construct has about 5 more residues each side
# Method: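 Universal protein-binding microarray (Agilent AMADID 016060, 60-bp probes with a 35-bp variable region) incubated with 200 nM GST-fused Patiria miniata Tbr T-box DNA-binding domain (residues 272-466) in PBS pH 7.5. Scored for every ungapped 8-mer (given with its reverse complement) by the Universal PBM Analysis Suite as E-score (modified Wilcoxon-Mann-Whitney enrichment, range -0.5 to 0.5; >0.45 counts as bound) and Z-score of median probe intensity. Two replicate arrays (datasets 1 and 2).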
# 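Also: 200 nM protein in PBS on universal arrays averaged over duplicate arrays.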
row,Sequence,PBM E-score of 8-mer
1,AGTAGGTA,-0.0493 ± 0.079
2,ACCGCAGA,-0.332 ± 0.019
3,AGCTAACG,0.157 ± 0.031
4,AGGGGGGC,-0.222 ± 0.034
5,ATTCACAC,0.4763 ± 0.0034
6,ATCTCAAC,0.0437 ± 0.036
7,ACGAGAGG,0.0873 ± 0.05
8,AACACCTA,0.4803 ± 0.0034
9,ATCGAACA,-0.0797 ± 0.051
10,CGTATTCA,0.165 ± 0.051
11,AATATAAA,-0.136 ± 0.075
12,AAAAGTGG,0.107 ± 0.0099
13,CAAATGTC,0.0249 ± 0.12
14,GTAGGTGA,0.397 ± 0.02
15,ATTCTCAC,0.435 ± 0.017
16,CTGAGCAC,0.0183 ± 0.04
17,CACTGTGG,-0.16 ± 0.098
18,CCCATCCG,-0.108 ± 0.058
19,AGTTCACA,0.395 ± 0.0064
20,ACGCACCA,0.0123 ± 0.072
21,CCCACACC,0.43 ± 0.019
22,GGTGATAC,0.364 ± 0.025
23,AAGTGGTA,0.165 ± 0.013
24,ACTGTTGA,0.123 ± 0.062
25,AACACCTT,0.4857 ± 0.0013

row,Sequence,PBM E-score of 8-mer
1,CCACCCTA,0.0728 ± 0.0043
2,AACCGCAT,-0.147 ± 0.042
3,AGGTTAAG,-0.186 ± 0.083
4,CTTAACCC,-0.0938 ± 0.018
5,TAGGGTAA,-0.0929 ± 0.022
6,CTCTAACC,-0.103 ± 0.089
7,GACGTCTC,-0.235 ± 0.013
8,AGCCCCGC,-0.0835 ± 0.072
9,ATCGAAAC,-0.0958 ± 0.024
10,AGCCCCAG,-0.138 ± 0.057
11,AGACTTTG,-0.00767 ± 0.055
12,AAGCGATG,-0.00845 ± 0.0036
13,GACACAGC,0.1102 ± 0.00023
14,ACTCACTA,0.144 ± 0.02
15,GTCCATGA,-0.052 ± 0.031
16,ATCCCAAG,-0.275 ± 0.07
17,CCACGCTA,-0.0567 ± 0.028
18,GTGATAAA,0.339 ± 0.07
19,ACACACCG,0.125 ± 0.027
20,ACACGTAG,0.206 ± 0.0044
21,CACTTCAC,0.396 ± 0.012
22,CAGCTTGG,0.0903 ± 0.044
23,CGTTGACA,0.405 ± 0.0049
24,CGAAAAAA,0.00041 ± 0.062
25,TAACAAGA,0.0263 ± 0.085

row,Sequence,PBM E-score of 8-mer
1,CGGCCTAA,-0.0861 ± 0.036
2,ACAGTAAC,0.186 ± 0.054
3,AGGTGCCC,0.0662 ± 0.046
4,CGAAGATC,-0.07 ± 0.0097
5,ATGAGCAG,-0.0322 ± 0.034
6,CTCTGTGC,-0.0888 ± 0.082
7,CAGGTGAC,0.4485 ± 0.0027
8,CAATCTAC,-0.0883 ± 0.0018
9,AGGTGCCG,0.439 ± 0.0092
10,AAGGTGTG,0.4811 ± 0.0016
11,CGCACCGA,0.0275 ± 0.11
12,AATGCTCC,-0.0523 ± 0.0048
13,CAGGGTGC,0.271 ± 0.036
14,TTGTCAAA,0.144 ± 0.09
15,AATGACGG,-0.0819 ± 0.0024
16,CCATGGCC,-0.263 ± 0.011
17,CGTGTTAC,0.349 ± 0.015
18,ATTGCCTA,-0.134 ± 0.077
19,CAGGTGTC,0.4791 ± 0.0044
20,CCTAGATC,-0.0223 ± 0.021
21,AACCTCGG,-0.124 ± 0.033
22,AGACCTCT,-0.301 ± 0.015
23,AATACTTG,-0.0724 ± 0.093
24,AGCAGGTA,-0.0669 ± 0.01
25,AGGGGGTG,0.316 ± 0.027

row,Sequence,PBM E-score of 8-mer
1,GCCTCACA,0.224 ± 0.031
2,GTGTGTTA,0.274 ± 0.012
3,AAGGGTGT,0.399 ± 0.018
4,CCGTGTTA,0.24 ± 0.041
5,GCTCTAAC,0.0585 ± 0.0059
6,CACCTATC,0.399 ± 0.0088
7,ACACCTCT,0.48594 ± 0.00022
8,CCGCCCAA,-0.101 ± 0.091
9,GAACTATC,-0.095 ± 0.022
10,AAAACGGG,-0.146 ± 0.0023
11,TACTAGTA,-0.163 ± 0.035
12,CTGTCGCA,0.224 ± 0.064
13,CAGGTGAA,0.1748 ± 0.0016
14,TTGTTAAA,0.199 ± 0.035
15,GCGCGAAC,0.411 ± 0.017
16,AACCTCCG,0.0421 ± 0.042
17,GCTCCTGA,-0.206 ± 0.08
18,TACCATAA,-0.0564 ± 0.0014
19,GAAGGTCC,-0.1794 ± 0.0013
20,AACCTTTC,-0.105 ± 0.047
21,CGCACTTA,0.293 ± 0.022
22,CCTTGAGC,-0.11 ± 0.019
23,AAGGTGAA,0.185 ± 0.013
24,GCGTCACA,0.307 ± 0.014
25,ACGTCACA,0.258 ± 0.021

row,Sequence,PBM E-score of 8-mer
1,CGCTGTTA,0.0368 ± 0.0067
2,CGTTGTGA,0.2 ± 0.0095
3,AGGTGCTC,0.0655 ± 0.042
4,AAGTGTAG,0.147 ± 0.012
5,ACGCGCGC,0.157 ± 0.033
6,AATGTTCC,-0.191 ± 0.0029
7,CTGTTATA,0.184 ± 0.016
8,AGGTGACT,0.31 ± 0.015
9,AGTGTTAC,0.3946 ± 0.0021
10,AGTGCTAT,0.27 ± 0.0047
11,ACCCTACG,0.0529 ± 0.027
12,GGTGTTAA,0.479 ± 0.0049
13,AGGCGCTA,0.4421 ± 0.0025
14,GAGTCTAC,-0.282 ± 0.068
15,ATGTGTTA,0.446 ± 0.0057
16,AAGCGAAA,-0.083 ± 0.07
17,ACAGGCTC,0.0148 ± 0.018
18,CAGTACCA,-0.0345 ± 0.056
19,AGGCGCGA,0.463 ± 0.0056
20,CGATCTTA,-0.0203 ± 0.061
21,ATCACATC,0.195 ± 0.058
22,CCAGGTCC,-0.114 ± 0.039
23,ACTGTTAA,0.21 ± 0.045
24,CCCACATA,-0.214 ± 0.08
25,ATCCTGCC,-0.0684 ± 0.0044

row,Sequence,PBM E-score of 8-mer
1,AAAAGGTG,0.442 ± 0.012
2,CCGCTAGA,0.0332 ± 0.029
3,CCGAAGTA,-0.302 ± 0.021
4,TGAGAGAA,0.0636 ± 0.079
5,CTGCCCTC,-0.067 ± 0.048
6,CCTCACAA,0.155 ± 0.016
7,CGGCAGAG,0.00638 ± 0.076
8,CTCGTCAA,0.141 ± 0.04
9,GGTTCACA,0.372 ± 0.0038
10,ACTCTTCT,-0.264 ± 0.02
11,AACCTGAC,0.111 ± 0.026
12,ACGTGCCG,0.221 ± 0.02
13,GTTGTTGA,0.245 ± 0.029
14,GGCGTGAA,0.4668 ± 0.002
15,ATTGCACG,0.152 ± 0.033
16,ACGGCCAT,-0.105 ± 0.12
17,GCCAACAC,0.354 ± 0.0042
18,CCTCGCGA,0.281 ± 0.00058
19,CTTTCACC,0.14 ± 0.034
20,GGGTATTA,-0.139 ± 0.091
21,CTAGTAGA,-0.0181 ± 0.012
22,GCGCAGAA,-0.0316 ± 0.067
23,CTTGGGGA,-0.196 ± 0.039
24,AATGGACA,0.0325 ± 0.009
25,ATGTCACG,0.262 ± 0.012

row,Sequence,PBM E-score of 8-mer
1,GCGCGAAA,0.4397 ± 0.0003
2,GTACAGTA,0.0854 ± 0.013
3,AACATGAT,-0.0409 ± 0.098
4,GCTGTTAC,0.0246 ± 0.042
5,AGTGACAG,0.357 ± 0.0084
6,CGTGTGTA,0.00111 ± 0.014
7,ACTGACAA,0.166 ± 0.009
8,AGCAGAAC,-0.287 ± 0.013
9,ATAGACTG,-0.0183 ± 0.043
10,ATCTCTCA,0.226 ± 0.023
11,ACTTCACA,0.336 ± 0.011
12,CAACACCG,0.3 ± 0.013
13,ACTGTCAA,0.162 ± 0.028
14,CTTCACAC,0.4785 ± 0.0022
15,ATCACACG,0.39 ± 0.0083
16,ACAAGTGA,0.277 ± 0.034
17,AGTACTCC,-0.28 ± 0.033
18,GTCCCCAA,-0.071 ± 0.1
19,CCATACTC,0.0602 ± 0.026
20,CTGTCAAC,0.338 ± 0.011
21,GTCGTCAC,0.3318 ± 0.0028
22,CATTACCA,-0.0668 ± 0.0072
23,ACACCCTG,0.426 ± 0.026
24,CGCACCTC,0.46 ± 0.012
25,CCCACACG,0.0862 ± 0.0074

row,Sequence,PBM E-score of 8-mer
1,GATCGCAC,0.42 ± 0.018
2,GGGCACCA,-0.125 ± 0.059
3,CCATAGGA,-0.0411 ± 0.059
4,TACCTTGA,0.00793 ± 0.011
5,ACAGACAT,0.0773 ± 0.016
6,GCTTGTCA,0.0851 ± 0.047
7,AAGGGTGG,0.1889 ± 0.001
8,AGAGCAAA,-0.099 ± 0.029
9,GCAAGCCA,-0.221 ± 0.037
10,TGTGTTAA,0.365 ± 0.029
11,TGGTGTAA,0.28 ± 0.011
12,AGTGCGAA,0.4725 ± 0.00067
13,GATCACAA,0.163 ± 0.045
14,AGGTGGTA,0.415 ± 0.0043
15,ACACATAG,0.268 ± 0.022
16,GTGTCATA,0.4057 ± 0.0013
17,ACCCCCCT,-0.152 ± 0.11
18,CAACACCA,0.392 ± 0.015
19,TCTGTCAA,0.152 ± 0.039
20,GTGCCAAC,0.403 ± 0.0056
21,AGTGTGAC,0.467 ± 0.0075
22,GTAAGCAA,-0.113 ± 0.031
23,TCACCACA,0.204 ± 0.054
24,CACACCAC,0.406 ± 0.012
25,ACGGCCTC,-0.166 ± 0.071

row,Sequence,PBM E-score of 8-mer
1,AATCTCAT,-0.0261 ± 0.042
2,AGTGGCAC,0.334 ± 0.008
3,ACACCTGA,0.4657 ± 0.0021
4,ACTAGGTA,-0.23 ± 0.039
5,TAGTGACA,0.398 ± 0.0059
6,ATGTGTCG,0.402 ± 0.0094
7,AACACTTG,0.408 ± 0.0044
8,ATGTCAAC,0.171 ± 0.006
9,GATGGCCC,-0.138 ± 0.0089
10,AACACCAA,0.393 ± 0.011
11,CATTCTTA,-0.235 ± 0.007
12,ACACAGTG,0.229 ± 0.005
13,GTGTCGAA,0.38248 ± 9.9e-05
14,ACCAGCCT,-0.14 ± 0.082
15,AGTGCCAC,0.287 ± 0.014
16,CCGCGAAC,0.271 ± 0.036
17,GTGCGAAA,0.4814 ± 0.0014
18,CATTAGAC,-0.177 ± 0.0077
19,CGGTGTGC,0 ± 0.12
